PubChem BioAssay AID1159580 (chemical genetic matrix, 2015)
Values joined by “and” are separate entries in the source; they are usually repeats but may differ in a detail not shown here. Equal entries are not always repeated. In all, about 5,500 compounds went through this assay and about 2,000 (36%) were called active. Roughly 18% stayed inconclusive and do not appear here. Rule as the data show it: active = normalized growth mostly below about 0.91 (no sharp cut-off); inconclusive = no clear call, values can overlap the other calls; inactive = mostly above about 0.92. The list shows a part of the results.

Experiment: chemical genetic growth profiling, strain panel (AID 1159580);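 also: tested at 20 µM; growth read once vehicle control cultures reached saturation at 30 °C; 1 = growth at the plate median or of vehicle wells; lower values mean less growth of the strain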
Settings: S. cerevisiae deletion strains, growth OD

Measured: normalized growth

CCCCC1C(=O)N(c2ccccc2)N(c2ccc(O)cc2)C1=O (stereo not given)
inactive: locus YAL021C, strain ccr4, stronger effect = lower value 1.02 | locus YAL026C, strain drs2, stronger effect = lower value 0.998 | locus YAL030W, strain snc1, stronger effect = lower value 1 | locus YBL061C, strain skt5, stronger effect = lower value 0.999 | locus YBR009C, strain hhf1, stronger effect = lower value 0.998 | locus YBR021W, strain FUR4, stronger effect = lower value 0.995 | locus YBR023C, strain chs3, stronger effect = lower value 1 | locus YBR171W, strain sec66, stronger effect = lower value 1.01 | locus YBR229C, strain ROT2, stronger effect = lower value 0.953 | locus YBR231C, strain swc5, stronger effect = lower value 1 | locus YBR279W, strain paf1, stronger effect = lower value 0.993 | locus YCL011C, strain gbp2, stronger effect = lower value 1.01 | locus YCL016C, strain dcc1, stronger effect = lower value 1.01 | locus YCL029C, strain bik1, stronger effect = lower value 0.969 | locus YCL061C, strain MRC1, stronger effect = lower value 1.01 | locus YCL069W, strain vba3, stronger effect = lower value 1 | locus YCR088W, strain abp1, stronger effect = lower value 1.01 | locus YDL005C, strain med2, stronger effect = lower value 0.995 | locus YDL035C, strain GPR1, stronger effect = lower value 0.972 | locus YDL040C, strain nat1, stronger effect = lower value 0.997 | locus YDL074C, strain BRE1, stronger effect = lower value 0.947 | locus YDL101C, strain DUN1, stronger effect = lower value 0.98 | locus YDL134C, strain PPH21, stronger effect = lower value 0.999 | locus YDL185W, strain tfp1, stronger effect = lower value 0.974 | locus YDL192W, strain arf1, stronger effect = lower value 0.984 | locus YDR001C, strain nth1, stronger effect = lower value 0.995 | locus YDR069C, strain doa4, stronger effect = lower value 0.988 | locus YDR101C, strain arx1, stronger effect = lower value 1.01 | locus YDR137W, strain rgp1, stronger effect = lower value 0.98 | locus YDR150W, strain NUM1, stronger effect = lower value 0.979 | locus YDR159W, strain sac3, stronger effect = lower value 1 | locus YDR162C, strain NBP2, stronger effect = lower value 0.99 | locus YDR195W, strain ref2 0.987 | locus YDR297W, strain sur2, stronger effect = lower value 1.01 | locus YDR318W, strain mcm21, stronger effect = lower value 0.994 | locus YDR334W, strain swr1, stronger effect = lower value 1.01 | locus YDR335W, strain msn5, stronger effect = lower value 1.01 | locus YDR388W, stronger effect = lower value 0.998 | locus YDR392W, strain spt3, stronger effect = lower value 1.01 | locus YDR502C, strain sam2, stronger effect = lower value 0.99 | locus YEL003W, strain gim4, stronger effect = lower value 0.998 | locus YEL037C, strain rad23, stronger effect = lower value 1 | locus YEL061C, strain CIN8 (second series), stronger effect = lower value 1 | locus YEL061C, strain CIN8, stronger effect = lower value 0.987 | locus YER015W, strain faa2, stronger effect = lower value 0.996 | locus YER016W, strain bim1, stronger effect = lower value 0.998 | locus YER110C, stronger effect = lower value 0.965 | locus YER111C, strain swi4, stronger effect = lower value 1 | locus YER155C, strain BEM2 (second series), stronger effect = lower value 1.04 | locus YER155C, strain BEM2, stronger effect = lower value 0.997 | locus YER167W, strain BCK2, stronger effect = lower value 0.987 | locus YFR010W, strain ubp6, stronger effect = lower value 1.01 | locus YGL078C, strain dbp3, stronger effect = lower value 0.995 | locus YGL086W, strain mad1, stronger effect = lower value 0.963 | locus YGL167C, strain pmr1, stronger effect = lower value 1 | locus YGL173C, strain kem1, stronger effect = lower value 0.983 | locus YGL227W, strain vid30, stronger effect = lower value 1.01 | locus YGL240W, strain doc1, stronger effect = lower value 1 | locus YGL248W, strain PDE1, stronger effect = lower value 0.97 | locus YGL253W, strain hxk2, stronger effect = lower value 1.01 | locus YGR135W, strain pre9, stronger effect = lower value 0.988 | locus YGR229C, strain SMI1, stronger effect = lower value 0.992 | locus YGR252W, strain gcn5, stronger effect = lower value 0.893 | locus YHR013C, strain ard1, stronger effect = lower value 1 | locus YHR027C, strain rpn1, stronger effect = lower value 0.999 | locus YHR030C, strain SLT2, stronger effect = lower value 0.999 and 0.974 | locus YHR079C, strain IRE1 (second series), stronger effect = lower value 0.997 | locus YHR079C, strain IRE1, stronger effect = lower value 0.973 | locus YHR094C, strain hxt1, stronger effect = lower value 0.993 | locus YHR129C, strain ARP1, stronger effect = lower value 0.982 | locus YHR142W, strain chs7, stronger effect = lower value 1.01 | locus YHR200W, strain rpn10, stronger effect = lower value 0.988 | locus YIL066C, strain RNR3, stronger effect = lower value 0.976 | locus YIL073C, strain SPO22, stronger effect = lower value 1.01 | locus YIL125W, strain kgd1, stronger effect = lower value 0.985 | locus YIR030C, strain dcg1, stronger effect = lower value 0.983 | locus YJL092W, strain hpr5, stronger effect = lower value 1.01 | locus YJL095W, strain BCK1 (second series), stronger effect = lower value 1.01 | locus YJL095W, strain BCK1, stronger effect = lower value 1 and 0.992 | locus YJL115W, strain asf1, stronger effect = lower value 1.01 | locus YJL129C, strain trk1, stronger effect = lower value 0.997 | locus YJL134W, strain LCB3, stronger effect = lower value 0.988 | locus YJL154C, strain vps35, stronger effect = lower value 1 | locus YJL164C, strain tpk1, stronger effect = lower value 0.994 | locus YJL166W, strain qcr8, stronger effect = lower value 1.01 | locus YJL168C, strain set2, stronger effect = lower value 0.994 | locus YJL187C, strain SWE1 (second series), stronger effect = lower value 0.98 | locus YJL187C, strain SWE1, stronger effect = lower value 1 | locus YJR043C, strain POL32, stronger effect = lower value 0.999 | locus YJR066W, strain TOR1, stronger effect = lower value 0.93
